Laboratory results from PubChem BioAssay (NCI).
The panel holds about 83,000 compounds, 20% with a hit somewhere; the sample as a whole holds those more often.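 Note: values are percent growth. 100 is the growth of untreated cells, values between 100 and 0 indicate rising inhibition; between -100 and 0 indicates cell death.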 Values without a mark were called inactive. The source made the active and inactive calls.

These compounds were tested on OVCAR-4 ovarian (assay: NCI-60 one-dose screen, 48 h (100 = growth as untreated, 0 = no growth, -100 = all killed)). Settings: 10 µM unless noted.
Description: Growth inhibition of the OVCAR-4 human tumor cell line is measured as a screen for anti-cancer activity. Cells are grown in 96 well plates and exposed to the test compound for 48 hours. Compounds are tested at a single concentration, which is 10^-5 M for most compounds. The reported endpoint is percent growth (GI% or GIPRCNT), where numbers from 0 - 100% represent growth inhibition, and numbers from -100% - 0 represent cell death. For example, a value of 40 represents 60% growth inhibition. A value of 0 means no net growth occurred over the course of the experiment. A value of -40 indicates 40% of cells at the beginning of the experiment died by the end of the experiment. A value of -100 means all cells are dead at the end of the experiment.
NCI-60 Human Tumor Cell Lines Screen was performed using the standard one-dose NCI protocol, which is described in more detail at https://dtp.cancer.gov/discovery_development/nci-60/default.htm.
Compounds with GIPRCNT values below 10 were considered active. Activity score was based on GIPRCNT using the following formula: […]
Score is 0 for GIPRCNT values of 100 or above, 50 for GIPRCNT values of 0, and 100 for GIPRCNT values of -100.
COc1ccc(N2CCN(c3ccc(NC4=C(Cl)C(=O)c5ncccc5C4=O)cc3)CC2)cc1 was tested, and the growth was 28.8%.
CCN(CC)CCn1c(=O)c2cc(OC)c(OC)cc2c2ccc3cc4c(cc3c21)OCO4 was tested, and the growth was 66.4%.
For COc1ccc(-c2nc([C@@H](C)Sc3nc(N)cc(N)n3)c(C)s2)cc1OCCN1CCOCC1, the growth was 106%.
Work on O=C(Cc1ccccc1)NNc1nc(Cl)nc(N2CCN(C(c3ccccc3)c3ccccc3)CC2)n1 yielded a growth of 106%.
NS(=O)(=O)c1ccc(CCn2c(SCC(=O)c3ccc(Cl)cc3)nc3ccccc3c2=O)cc1 was tested, and the growth was 103%.
CCCCCCCCCCCCCCCC[N+]1(C)CCN(SN2CC[N+](C)(CCCCCCCCCCCCCCCC)CC2)CC1 showed a growth of 74.6%.
O=C(CNCCN1CCOCC1)N1c2cccc3cccc(c23)N(C(=O)CNCCN2CCOCC2)C1c1cn(-c2ccccc2)nc1-c1cccc([N+](=O)[O-])c1 showed a growth of 90.7%.
Cn1cc(-c2csc(-c3c[nH]c4ccccc34)n2)c2ccnc(Cl)c21 gave a growth of 48.5%.
COc1ccc(-c2cnc3c(-c4cccc5ncccc45)cnn3c2)cc1 was tested, and the growth was 6.3% (active).
In the case of C=CCN1C(=O)/C(=C/C(=O)OC)S/C1=N\NC(=O)c1cc2ccc1/C=C\c1ccc(cc1)/C=C\2, the growth is reported as 97.1%.
Compound COc1ccc(C(=O)/C=C/c2cc3ccccc3n3nnnc23)cc1 has a growth of 106%.
In the case of O=C1Nc2cc(-c3cccc(O)c3)ccc2/C1=C/c1ccc[nH]1, the growth is reported as 25.4%.
Cc1nn(-c2ccccc2)c(Cl)c1/C=C/C(=O)c1ccc(F)cc1 was tested, and the growth was 93.1%.
With CCCCCCOc1ccc(/C=N/Nc2cc(C)nc3ccc(Cl)cc23)cc1 the growth was -58.1% (active).
O=C(NCCNc1nccc(-c2c(-c3cccc(F)c3)nc3sccn23)n1)c1ccc(Cl)cc1 gave a growth of 77.9%.
Cn1c2ccccc2c2c3c(c4c5ccccc5n(C)c4c21)C(=O)OC3 was tested, and the growth was 96.9%.
Compound CNC(=O)c1cccc(Cn2nc(C)c(NC(=O)c3ccc(COc4ccc(C(F)(F)F)cc4C)cc3)c2C)n1 has a growth of 37.8%.
In the case of CCCCCN1C=C/C(=C\C(=O)n2ccc3ccccc32)c2ccccc21, the growth is reported as 71.6%.
With Cc1cccc(NC(=O)Nc2ccc(-n3cnc4cc(-c5ccc(O)cc5)ccc43)cc2)c1 the growth was 27.4%.
In the case of COc1ccc2[nH]c(O)c(/C=c3/cc4c(c(-c5ccc(F)cc5)n3)=Nc3ccccc3-4)c2c1, the growth is reported as 81.6%.
CC(C)N1C(=O)/C(=C2\SC(=S)N(C(C)C)C2=O)SC1=S was tested, and the growth was 89.6%.
O=C(Nc1ccc(NC(=O)c2cc(=O)[nH]c3ccccc23)cc1)Nc1cccc(Cl)c1 gave a growth of 78.8%.
With CC(=O)[C@@H]1CC[C@]2(CO)CC[C@]3(C)[C@H](CC[C@@H]4[C@@]5(C)CCCNC(C)(C)[C@@H]5CC[C@]43C)[C@@H]12 the growth was 101%.
For Cc1cccc(C)c1N=c1oc2ccc(Cl)cc2nc1-c1ccccc1O, the growth was 78.4%.
In the case of CCOC(=O)c1cc(C(=O)c2ccc(OC)c(OC)c2)n2ccc(/C=C/c3cc[n+](CC(=O)c4ccc(OC)c(OC)c4)cc3)cc12, the growth is reported as 90.9%.
With COC(=O)C1=C(C(=O)ON)[C@@H]2C=C[C@@]1([C@@H](Cc1ccccc1)Nc1ccccc1)O2 the growth was 79.9%.
With COc1cc(/C=C\c2cc(OC)c(OC)c(OC)c2)cc(NC(=O)/C=C/c2cc(OC)c(OC)c(OC)c2)c1OC the growth was 61%.
CCc1ccc(-c2cn3ccnc3c(-c3ccc4ncn(Cc5ccccc5)c4c3)n2)cc1 showed a growth of 64.9%.
COc1cc(C2=C(c3cn(C)c4ccccc34)COC2=O)cc(OC)c1OC showed a growth of 21.4%.
With CCCCNC(=O)Oc1ccc(/C(=C(\C)c2ccccc2)c2ccc(OCCN3CCCCC3)cc2)cc1 the growth was 75.4%.
C=CC(=O)N[C@@H](/C=C/C(=O)OCC)Cc1ccc(-c2cc(Cl)cc(Cl)c2)cc1 showed a growth of 10.7%.
In the case of COc1cc(OC)cc(C(=O)C[n+]2cccc3cc[nH]c32)c1, the growth is reported as 99.3%.
CC(Oc1ccc(C(=O)O)cc1C(F)(F)F)c1ccc(Oc2ccccc2)cn1 (stereo not given) was tested, and the growth was 106%.
With COc1cc2oc(-c3cccc(C(=O)Nc4ccccc4)c3)cc(=O)c2c(O)c1OC the growth was -20.2% (active).
COC(=O)CNC(=O)[C@]12CCC(C)(C)C[C@H]1C1=CC[C@@H]3[C@@]4(C)Cc5c([nH]c6ccccc56)C(C)(C)[C@@H]4CC[C@@]3(C)[C@]1(C)CC2 showed a growth of 77%.
Work on C[C@@H](Nc1ncnc2ccc(-c3cnc(N)nc3)cc12)c1ccc(F)cc1 yielded a growth of 74.3%.
Oc1cccc(CCc2ccc(Oc3cc(CCc4cccc(O)c4)cc(O)c3O)cc2)c1 was tested, and the growth was 58.9%.
CN1CCC(=C(c2ccccc2)c2ccccc2)C(c2ccccc2)C1 (stereo not given) was tested, and the growth was 104%.
COc1cccc(-c2nc3occn3c2-c2ccnc(NCCNS(=O)(=O)c3cccc4ccccc34)n2)c1 showed a growth of 102%.
Cc1ccc(/C=N/NC(=O)CSc2nc3ccccc3c(=O)n2Cc2ccc(S(N)(=O)=O)cc2)cc1 gave a growth of 106%.
